# Test results taken from the supplement of paper PMC7366291.
# Where a name gives a salt, the structure may show the parent alone. ± gives the standard deviation.
# Tested on: Danio rerio Tg(wt1b:EGFP) embryo, pronephros
# Assay: glomerular separation, fold change vs DMSO control; higher = glomeruli further apart (abnormal)
# Conditions: 25 µM; exposure: 24-48 hpf
# Method in brief: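 Dechorionated Tg(wt1b:EGFP) zebrafish embryos were treated with 25 μM compound in 0.5% DMSO, in HEPES-buffered E3 with 0.003% PTU, from 24 to 48 hpf at 28.5°C. On maximum projections of dorsal pronephros images, 16 hand-placed reference points in Fiji gave distances and angles, and values more than 2 SD from the feature mean were left out. Results are fold changes over the mean of same-day DMSO-treated embryos.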
row,SMILES,glomerular separation
1,O=P1(NCCCl)OCCCN1CCCl (stereo not given) [Ifosfamide],1.05 ± 0.39
2,CC[C@@H](CO)NC(=O)[C@@H]1C=C2c3cccc4[nH]cc(c34)C[C@H]2N(C)C1 [Methylergometrine maleate],1.12 ± 0.46
3,CNC(C)(C)Cc1ccccc1 [Mephentermine hemisulfate],0.946 ± 0.41
4,CCC1(C)CC(=O)NC(=O)C1 [Bemegride],0.891 ± 0.28
5,CN(C)C(=O)Oc1cc(OC(=O)N(C)C)cc(C(O)CNC(C)(C)C)c1 (stereo not given) [Bambuterol hydrochloride],0.925 ± 0.31
6,C[C@]12CC[C@@H](O)C[C@H]1CC[C@@H]1[C@@H]2CC[C@]2(C)C(=O)CC[C@@H]12 [3-alpha-Hydroxy-5-beta-androstan-17-one],1.13 ± 0.44
7,CCC(COC(=O)c1cc(OC)c(OC)c(OC)c1)(c1ccccc1)N(C)C (stereo not given) [Trimebutine],0.875 ± 0.36
8,COc1ccc2c(c1)[C@]13CCCC[C@@H]1[C@H](C2)N(C)CC3 [Dextromethorphan hydrobromide monohydrate],1.03 ± 0.23
9,CC(=O)O[C@H]1C[C@@H]2CC[C@@H]3[C@H](CC[C@@]4(C)[C@H]3C[C@H]([N+]3(C)CCCCC3)[C@@H]4OC(C)=O)[C@@]2(C)C[C@@H]1[N+]1(C)CCCCC1 [Pancuronium bromide],1.23 ± 0.41
10,C#C[C@]1(O)CC[C@H]2[C@@H]3CCC4=CC(=O)CCC4=C3C=C[C@@]21CC [Gestrinone],1.64 ± 0.91
11,COc1ccc(CN2CCNCC2)c(OC)c1OC [Trimetazidine dihydrochloride],0.91 ± 0.3
12,CN1[C@@H]2CC[C@H]1C[C@@H](OC(=O)[C@H](CO)c1ccccc1)C2 [Hyoscyamine (L)],0.956 ± 0.51
13,C[C@@H]1C[C@@H]([C@H](O)CC2CC(=O)NC(=O)C2)C(=O)[C@@H](C)C1 [Cycloheximide],0.972 ± 0.45
14,NCCCNCCSP(=O)(O)O [Amifostine],0.91 ± 0.29
15,CC(C)N(CCC(C(N)=O)(c1ccccc1)c1ccccn1)C(C)C (stereo not given) [Disopyramide],0.9 ± 0.32
16,C[N+]1(C)[C@@H]2CC[C@H]1C[C@@H](OC(=O)C(CO)c1ccccc1)C2 (stereo not given in full) [Methylatropine nitrate],1.01 ± 0.39
17,Oc1ccc2c3c1O[C@H]1[C@@H](O)CC[C@@]4(O)[C@@H](C2)N(CC2CCC2)CC[C@]314 [Nalbuphine hydrochloride],0.874 ± 0.27
18,C=CC[C@]1(O)CC[C@H]2[C@@H]3CCC4=CC(=O)CCC4=C3C=C[C@@]21C [Altrenogest],1.44 ± 0.77

row,SMILES,glomerular separation
1,C[C@]12CC[C@@H]3c4ccc(OC(=O)N(CCCl)CCCl)cc4CC[C@H]3[C@@H]1CC[C@@H]2O [Estramustine],2.15 ± 0.79
2,"NCC(O)c1ccc(O)cc1 (racemic) [(+,-)-Octopamine hydrochloride]",0.97 ± 0.66
3,C#CCN(C)[C@H](C)Cc1ccccc1 [Selegiline hydrochloride],0.996 ± 0.51
4,CN1C(=O)CCS(=O)(=O)C1c1ccc(Cl)cc1 (stereo not given) [Chlormezanone],1.15 ± 0.46
5,O=P1(N(CCCl)CCCl)NCCCO1 (stereo not given) [Cyclophosphamide],0.894 ± 0.2
6,CC(=O)NC1CCSC1=O (racemic) [N-Acetyl-DL-homocysteine Thiolactone],0.761 ± 0.24
7,CCC1(c2cccc(O)c2)CCCCN(C)C1 (stereo not given) [Meptazinol hydrochloride],1.01 ± 0.35
8,NC(=O)C[S+]([O-])C(c1ccccc1)c1ccccc1 (stereo not given) [Modafinil],1.04 ± 0.25
9,CC(C)CC(N(C)C)C1(c2ccc(Cl)cc2)CCC1 (stereo not given) [Sibutramine hydrochloride],0.986 ± 0.37
10,O=[N+]([O-])O[C@@H]1CO[C@H]2[C@@H]1OC[C@@H]2O [Isosorbide mononitrate],0.951 ± 0.48
11,CN1C[C@H](CNC(=O)OCc2ccccc2)C[C@@H]2c3cccc4c3c(cn4C)C[C@H]21 [Metergoline],0.977 ± 0.48
12,CC(=O)OC1CN2CCC1CC2 (stereo not given) [Aceclidine Hydrochloride],0.978 ± 0.38
13,Fc1ccc(C(OCCN2CCN(CCCc3ccccc3)CC2)c2ccc(F)cc2)cc1,5.45 ± 2.3
14,C=CCN1CC[C@]23c4c5ccc(O)c4O[C@H]2C(=O)CC[C@@]3(O)[C@H]1C5 [Naloxone hydrochloride],0.981 ± 0.33
15,C1CCc2nnnn2CC1 [Pentylenetetrazole],0.925 ± 0.28
16,C[C@]12CC[C@H](O)C[C@H]1CC[C@@H]1[C@@H]2CC[C@]2(C)[C@@H](C3=CC(=O)OC3)CC[C@]12O [Digitoxigenin],1.38 ± 0.71
17,CC(C)[N+](C)(CCC(C(N)=O)(c1ccccc1)c1ccccc1)C(C)C [Isopropamide iodide],0.996 ± 0.45
